Test [1] in a line: NCI Yeast Anticancer Drug Screen. Data for the rad50 strain (AID 155).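 Also: 0% = growth of vehicle-only cultures of the same strain.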 The conditions noted are these: S. cerevisiae rad50 strain growth inhibition, active compounds read high. In a few lines:
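Inhibition values express reduced yeast growth in compound-treated cultures relative to vehicle-treated controls.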

Test [2] can be described thus: NCI Yeast Anticancer Drug Screen. Data for the mec2-1 strain (AID 157). The conditions noted are these: S. cerevisiae mec2-1 strain, active compounds read high. An outline of the steps:
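Growth inhibition is read against vehicle-treated controls after compound exposure of the mec2-1 yeast strain, which is defective in DNA damage repair or cell cycle control.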

A short description of test [3]: NCI Yeast Anticancer Drug Screen. Data for the sgs1 mgt1 strain (AID 161).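 Also: 0% = growth of cultures given vehicle only.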 Particulars: S. cerevisiae sgs1 mgt1 strain, active compounds read high. An outline of the steps:
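Yeast cells carrying a defined DNA-repair defect were exposed to test compounds. Growth inhibition was measured relative to vehicle-treated controls.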

Test [4] in a line: NCI Yeast Anticancer Drug Screen. Data for the cln2 rad14 strain (AID 165).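 Also: 0% = growth equal to vehicle treated cultures.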 The conditions noted are these: S. cerevisiae cln2 rad14 strain, active compounds read high. In a few lines:
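Growth inhibition, relative to vehicle-treated controls, is the read-out. The test organism is a yeast strain with defined genetic alterations, cln2 rad14.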

Test [5] in a line: NCI Yeast Anticancer Drug Screen. Data for the bub3 strain (AID 167). The conditions noted are these: S. cerevisiae bub3 mutant strain, active compounds read high. In a few lines:
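Steps: expose the mutant yeast strain to compound; grow alongside vehicle-treated cultures; measure growth; express inhibition against the vehicle cultures.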

Test [6] can be described thus: NCI Yeast Anticancer Drug Screen. Data for the mlh1 rad18 strain (AID 175). Particulars: S. cerevisiae mlh1 rad18 strain growth inhibition, active compounds read high. In a few lines:
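Cells of a genetically altered yeast strain, deficient in DNA damage repair, were treated with compound. Their growth was then compared with that of vehicle-treated cultures to give inhibition.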

The mark [7] stands for this setting: at 5.0 µM (retest, dose inferred, filed as 0.5).
Where [8] appears, read: at 50.0 µM (retest, dose inferred, filed as 5.0).

Each structure is given as a SMILES string. This is part of a sample that, as a whole, favours compounds with a hit. Of some 79,000 tested, about 15% had one in any assay. A number with no mark means an inactive call. Activity calls are given as the source filed them. Rule as the data show it: active = growth inhibition above about 70%; inactive = the rest.

Turning to `CN1C(OCc2ccccc2)c2c(ccc3c2OCO3)C2C=Cc3cc4c(cc3C21)OCO4` (configuration not stated), the growth inhibition in test [1] (setting [7]) is 47%; in test [1] (setting [8]) it was 99% (active); in test [1] (at 50.0 µM), 92.8% (active); in test [2] (setting [7]) it was 39%; in test [2] (setting [8]) it was 99% (active); in test [2] (at 50.0 µM) it was 93.2% (active). Besides, the growth inhibition was 96% (active) in test [3] (setting [7]); 100% (active) in test [3] (setting [8]); 93% (active) in test [3] (at 50.0 µM); 89% (active) in test [4] (setting [7]); 98% (active) in test [4] (setting [8]); 92.7% (active) in test [4] (at 50.0 µM). Also, the growth inhibition was 93% (active) in test [5] (setting [7]); 99% (active) in test [5] (setting [8]); 91.8% (active) in test [5] (at 50.0 µM); 96% (active) in test [6] (setting [7]); 99% (active) in test [6] (setting [8]); 91.1% (active) in test [6] (at 50.0 µM).
Regarding `O=C(c1ccccc1)N(C1CCCCC1)C1CCCCC1`, the growth inhibition in test [1] (setting [7]) is 7%; in test [1] (setting [8]), 97% (active); in test [1] (at 50.0 µM) it was 98.1% (active); in test [2] (setting [7]), 1%; in test [2] (setting [8]), 98% (active); in test [2] (at 50.0 µM) it was 98.5% (active). For the same molecule, the growth inhibition in test [3] (setting [7]) was 5%; in test [3] (setting [8]), 97% (active); in test [3] (at 50.0 µM), 99% (active); in test [4] (setting [7]), -2%; in test [4] (setting [8]), 95% (active); in test [4] (at 50.0 µM) it was 98.9% (active). The growth inhibition in test [5] (setting [7]) is -3%; in test [5] (setting [8]), 93% (active); in test [5] (at 50.0 µM), 98% (active); in test [6] (setting [7]), 5%; in test [6] (setting [8]) it was 97% (active); in test [6] (at 50.0 µM), 98.3% (active).
With `Cc1ccc(NC(=S)SCc2ccco2)cc1Cl`, the growth inhibition in test [1] (setting [7]) is 22%; in test [1] (setting [8]), 99% (active); in test [1] (at 50.0 µM), 99.5% (active); in test [2] (setting [7]) it was 5%; in test [2] (setting [8]) it was 99% (active); in test [2] (at 50.0 µM) it was 99.8% (active). Moreover, the growth inhibition is 12% in test [3] (setting [7]); 99% (active) in test [3] (setting [8]); 99.7% (active) in test [3] (at 50.0 µM); -3% in test [4] (setting [7]); 99% (active) in test [4] (setting [8]); 99.5% (active) in test [4] (at 50.0 µM). In addition, the growth inhibition in test [5] (setting [7]) is -3%; in test [5] (setting [8]), 99% (active); in test [5] (at 50.0 µM), 99.7% (active); in test [6] (setting [7]) it was 20%; in test [6] (setting [8]), 99% (active); in test [6] (at 50.0 µM), 99.6% (active).
Consider `O=C1C(C=NC(=S)c2ccccc2)=C(O)c2ccccc21`, for which the growth inhibition in test [1] (setting [7]) is 22%; in test [1] (setting [8]), 72% (active); in test [1] (at 50.0 µM), -13.8%; in test [2] (setting [7]), 23%; in test [2] (setting [8]), 68%; in test [2] (at 50.0 µM), -12.1%. The growth inhibition is 33% in test [3] (setting [7]); 68% in test [3] (setting [8]); 2.35% in test [3] (at 50.0 µM); 20% in test [4] (setting [7]); 48% in test [4] (setting [8]); 10.1% in test [4] (at 50.0 µM). The growth inhibition in test [5] (setting [7]) was 31%; in test [5] (setting [8]), 81% (active); in test [5] (at 50.0 µM) it was -4.7%; in test [6] (setting [7]), 32%; in test [6] (setting [8]), 87% (active); in test [6] (at 50.0 µM), 6.45%.
`c1ccc(OCC2c3ccccc3Nc3ccccc32)cc1`: the growth inhibition in test [1] (setting [7]) is 98% (active); in test [1] (setting [8]), 97% (active); in test [1] (at 50.0 µM), 71.9% (active); in test [2] (setting [7]), 99% (active); in test [2] (setting [8]), 98% (active); in test [2] (at 50.0 µM) it was 28.6%. Besides, the growth inhibition in test [3] (setting [7]) is 99% (active); in test [3] (setting [8]), 97% (active); in test [3] (at 50.0 µM), 26.9%; in test [4] (setting [7]) it was 99% (active); in test [4] (setting [8]) it was 96% (active); in test [4] (at 50.0 µM), -51.8%. The growth inhibition in test [5] (setting [7]) was 92% (active); in test [5] (setting [8]) it was 97% (active); in test [5] (at 50.0 µM) it was -0.2%; in test [6] (setting [7]), 99% (active); in test [6] (setting [8]) it was 95% (active); in test [6] (at 50.0 µM), 67.2%.
Take `O=C1/C(=C/c2ccccc2Cl)COc2ccccc21`: the growth inhibition was 30% in test [1] (setting [7]); 97% (active) in test [1] (setting [8]); 91.5% (active) in test [1] (at 50.0 µM); -15% in test [2] (setting [7]); 98% (active) in test [2] (setting [8]); 93.9% (active) in test [2] (at 50.0 µM). The growth inhibition was 15% in test [3] (setting [7]); 97% (active) in test [3] (setting [8]); 90.7% (active) in test [3] (at 50.0 µM); 20% in test [4] (setting [7]); 97% (active) in test [4] (setting [8]); 90.8% (active) in test [4] (at 50.0 µM). Moreover, the growth inhibition in test [5] (setting [7]) was 32%; in test [5] (setting [8]) it was 98% (active); in test [5] (at 50.0 µM) it was 90.7% (active); in test [6] (setting [7]), -25%; in test [6] (setting [8]) it was 97% (active); in test [6] (at 50.0 µM), 90.2% (active).
Turning to `O=S(=O)(O)C(O)c1ccc2ccc3cccc4ccc1c2c34` (configuration not stated), the growth inhibition is 12% in test [1] (setting [7]); 95% (active) in test [1] (setting [8]); 94.4% (active) in test [1] (at 50.0 µM); -2% in test [2] (setting [7]); 96% (active) in test [2] (setting [8]); 95.3% (active) in test [2] (at 50.0 µM). In addition, the growth inhibition was 4% in test [3] (setting [7]); 92% (active) in test [3] (setting [8]); 67.8% in test [3] (at 50.0 µM); -4% in test [4] (setting [7]); 84% (active) in test [4] (setting [8]); 77.5% (active) in test [4] (at 50.0 µM). In addition, the growth inhibition in test [5] (setting [7]) is -3%; in test [5] (setting [8]), 94% (active); in test [5] (at 50.0 µM), 97.5% (active); in test [6] (setting [7]), 3%; in test [6] (setting [8]) it was 95% (active); in test [6] (at 50.0 µM), 97% (active).
As to `O=C1OC2(CCN(Cc3ccccc3)CC2)C(=O)N1c1cccc(Cl)c1`, the growth inhibition in test [1] (setting [7]) is -1%; in test [1] (setting [8]), 35%; in test [1] (at 50.0 µM), 79.5% (active); in test [2] (setting [7]) it was -8%; in test [2] (setting [8]), 22%; in test [2] (at 50.0 µM) it was 18.5%. Moreover, the growth inhibition in test [3] (setting [7]) is 28%; in test [3] (setting [8]), 58%; in test [3] (at 50.0 µM), 76.5% (active); in test [4] (setting [7]) it was 60%; in test [4] (setting [8]), 52%; in test [4] (at 50.0 µM) it was 40.8%. The growth inhibition is 14% in test [5] (setting [7]); 81% (active) in test [5] (setting [8]); 52.8% in test [5] (at 50.0 µM); 3% in test [6] (setting [7]); 37% in test [6] (setting [8]); 62.5% in test [6] (at 50.0 µM).
Turning to `O=[N+]([O-])c1ccccc1SCc1ccccc1`, the growth inhibition is 17% in test [1] (setting [7]); 47% in test [1] (setting [8]); 85.4% (active) in test [1] (at 50.0 µM); -18% in test [2] (setting [7]); 35% in test [2] (setting [8]); 15.8% in test [2] (at 50.0 µM). Further, the growth inhibition in test [3] (setting [7]) is 16%; in test [3] (setting [8]), 49%; in test [3] (at 50.0 µM) it was 54.7%; in test [4] (setting [7]) it was 15%; in test [4] (setting [8]), 43%; in test [4] (at 50.0 µM) it was 44%. Moreover, the growth inhibition in test [5] (setting [7]) was -1%; in test [5] (setting [8]) it was 79% (active); in test [5] (at 50.0 µM), 30.8%; in test [6] (setting [7]), 13%; in test [6] (setting [8]) it was 74% (active); in test [6] (at 50.0 µM), 52.6%.
